Screening results from PubChem BioAssay.
CR mimetic SO: reduction of superoxide in aged yeast, primary screen, HTS | S. cerevisiae aged cells, superoxide DHE fluorescence; stronger effect = lower value | superoxide response (% of plate mean), % at 10 µM | 0.18% of 330,000 active;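 active means superoxide response under a set limit, about three screen SD below normal, cut at about 65% in these data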;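 further: yeast aged for seven days with compound at 30 °C before DHE staining; 100% = average MFI of all compound-treated wells on the plate with controls excluded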
CTSL1 counter: Fasciola hepatica cathepsin L1 inhibitors, primary screen, counter-screen for PFM18AAP inhibitor project, biochemical, QFRET, fluorogenic peptide substrate; recombinant F. hepatica cathepsin L1, Z-Leu-Arg-MCA fluorescence; inhibition, % at 5.96 µM; 0.49% of 300,000 active; AID 1906, 2009;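 active means inhibition above the mean of all tested compounds plus 3 SD, set per screening campaign, cut at about 17% in these data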;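 further: 0% = plate median of test compound wells and 100% = 1 µM Z-Phe-Ala-diazomethylketone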
hiPSC survival: enhancers of single-cell hiPSC survival, primary screen, ATPlite luminescence; 100% = ROCK inhibitor wells, 0% = DMSO; survival enhancement, % at 20 µM; 0.044% of 360,000 active; AID 602274, 2012; in the data active means survival enhancement above about 18%;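 further: cells exposed to compounds for 16 hours before the ATP read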
V-ATPase pHluor: regulators of yeast V-ATPase proton pumping, primary screen, pHLuorin cytosolic pH fluorescence; S. cerevisiae; response, % at 10 µM; 0.37% of 350,000 active; in the data active means response mostly above about 7.3%, no sharp cut-off; inactive means mostly below about 5.4%; further: actives read high
An asterisk follows results filed as active; / = not tested or not shown. Rows were chosen to be rich in hits. Some 1% of all compounds tested hit in one or more screens of this group.

SMILES	CR mimetic SO	CTSL1 counter	hiPSC survival	V-ATPase pHluor
Cc1ccc(-c2nc(C=Nc3ccc(O)cc3)c(O)o2)cc1	/	/	1	-4
c1ccc(CNC2=NCCCCC2)cc1	95	0	0	2
O=C(CCl)Nc1cn(-c2ccccc2)nc1-c1ccccc1	105	82*	-1	0
Cc1noc(NS(=O)(=O)c2ccc(N/C=C\C(=O)c3ccc(F)cc3)cc2)c1C	93	6	1	-1
CC[C@@H](C)[C@H](NC(=O)OC(C)(C)C)c1nnc(S(=O)(=O)Cc2cc(C)ccc2C)o1	101	76*	-1	3
O=C1CC(N2CCN(C3CC(=O)N(CCc4ccccc4)C3=O)CC2)C(=O)N1CCc1ccccc1 (stereo not given)	105	-2	1	1
CC(C)N(C(=O)Nc1ccc2nsnc2c1)C(C)C	102	114*	/	/
Cc1cc(C)nc(/N=C2\NC(=O)CC(C(=O)O)N2c2ccc(Oc3ccccc3)cc2)n1 (stereo not given)	109	37*	-3	-1
COc1ccc(/C=N/n2cnc3c([nH]c4ccccc43)c2=O)cc1COc1ccccn1	99	26*	/	/
CC(=O)c1ccc(NC2=C(N3CCOCC3)C(=O)c3ccccc3C2=O)cc1	126	35*	4	-3
Cc1ccc(C)c(NC(=O)CN(C)C(=O)C2CCN(C(=O)Nc3ccccc3)CC2)c1	88	17*	0	1
Cc1ccc2c(c1)c(=O)c1c3n2CCN(C(=O)CCl)C3CC1 (stereo not given)	92	77*	-1	-2
FC(F)(F)c1nnc(-c2ccccc2)nc1N1CCOCC1	101	1	1	/
COc1ccc(N2C(=O)N3[C@H](c4ccc(Cl)cc4)[C@@H]4C(=O)N(C5CCCCC5)C(=O)[C@@H]4[C@]3(Cc3ccc(Cl)cc3)C2=O)cc1	95	3	-1	1
COc1ccc(NC(=O)Nc2ccc(C(=O)N3CCOCC3)cc2)cc1OC	96	-3	0	-2
Cc1cccc(OCC(=O)Nc2ccccc2N2CCCCC2)c1C	85	-2	0	8.8*
CCC(=O)Oc1oc(-c2ccccc2)nc1C=Nc1ccccc1OC	108	25*	-1	-4
COc1cc(/C=N/NC(=O)c2cccc(C)c2)ccc1OCC(=O)Nc1ccccc1	103	1	-1	4
CC(=O)c1ccc(OCC(O)CN2CC(C)OC(C)C2)cc1 (stereo not given)	91	1	-4	-5
Cc1ccc(S(=O)(=O)N2CCC(C(=O)N3CCC[C@H]3C(=O)NCC(C)C)CC2)cc1	99	0	0	5
Cc1ccc(N2C(=O)[C@@H]3[C@H](C2=O)C2c4ccccc4C=CN2[C@@H]3C(=O)c2ccco2)c(C)c1 (stereo not given in full)	112	35*	-3	1
Cc1cc(Br)cc(Br)c1OCC(=O)NNC(=O)Nc1ccccc1	95	2	-1	3
COc1ccccc1-n1cnc(N)c1C(=O)c1ccccc1	88	19*	1	1
CCOc1ccc(NC(=O)CS(=O)(=O)c2cn(CC)c3ccccc23)cc1	105	0	-1	6
Cc1ccc(CNS(=O)(=O)c2ccc(F)c(F)c2)n1C	124	24*	1	0
SMILES	CR mimetic SO	CTSL1 counter	hiPSC survival	V-ATPase pHluor
CCN(C(=O)COc1ccccc1[N+](=O)[O-])C1CCS(=O)(=O)C1 (stereo not given)	89	-1	0	2
Cc1noc(C)c1COc1ccccc1C(=O)N(C)CC(=O)Nc1ccc(Cl)c(Cl)c1	119	4	0	-1
O=C(NCc1ccco1)Nc1ccc(OC(F)(F)F)cc1	101	-2	-1	0
FC(F)Oc1ccc(NC(=S)NCc2nc3ccccc3[nH]2)cc1	94	1	0	2
C[C@@H]1CN([C@@H](C)CO)C(=O)CCCn2cc(nn2)CO[C@H]1CN(C)S(=O)(=O)c1ccc(C#N)cc1	/	/	2	1
C=C1C(C(=O)N2CCN(C)CC2)C1C(=O)N1CCN(C)CC1 (stereo not given)	98	1	0	13*
O=C(CN1CCCC1)Nc1ccc(OC(F)(F)F)cc1	106	-2	2	0
Cc1cc(C)nc(SCC(=O)NNC(=O)c2ccccc2C)n1	65*	8	-1	-1
CCN(c1ccc(OC)cc1)S(=O)(=O)c1cc(-c2cc(C)no2)ccc1C(C)C	81	2	1	0
CC(C)NC(=O)c1ccc2c(c1)S(=O)(=O)c1ccccc1C2=O	98	0	20*	-1
CCN(CC)S(=O)(=O)c1ccc2nc(CCl)[nH]c2c1	100	-1	0	0
CCOC(=O)c1c(-c2ccco2)csc1NC(=O)COC(=O)c1cnccn1	97	40*	0	0
COCCn1c(SCC(=O)c2ccc3c(c2)OCCO3)nnc1C(C)C	100	18*	4	3
CC(C)(C)c1cc(NC(=O)CCl)n(-c2ccccc2)n1	85	57*	0	-4
O=C(COc1coc(CN2CCc3ccccc32)cc1=O)N1CCCCC1	97	21*	0	-7
COc1ccc(C)cc1NC(=O)C(OC(=O)CNC(=O)c1ccc(Br)cc1)c1ccccc1 (stereo not given)	101	18*	4	0
Cc1nn(C)c(Oc2ccccc2)c1CCNC(=O)CCl	99	28*	-1	4
CCCc1ccc(C(C)NC(=S)NC2CCCCC2)cc1 (stereo not given)	107	/	0	-1
O=S(=O)(NCCNS(=O)(=O)c1ccc(F)cc1)c1ccc(F)cc1	111	-1	2	-1
O=C(CNCC1CCCO1)Nc1ccc([N+](=O)[O-])cc1C(=O)Nc1ccccc1F (stereo not given)	102	3	0	-2
CC(=O)C1=C(C)OC2(O)c3ccccc3C(=O)C12O (stereo not given)	105	51*	0	-6
NS(=O)(=O)c1ccc(NC(=O)COC(=O)c2ccc([N+](=O)[O-])s2)cc1	112	68*	2	3
N#Cc1c(N2CCCC2)nc(N)c2c(N)nc(N3CCCC3)cc12	121	110*	-4	5
CC1=C(C(=O)OCC2CCCCC2)C(c2ccc(O)cc2)NC(=O)N1 (stereo not given)	109	3	0	-1
Cc1ccc(OCc2cc(C(=O)NC3CCOC3)no2)cc1C (stereo not given)	99	-2	0	-3
Cc1cc(Cl)ccc1Oc1nccc(N(C)C)c1C#N	98	-2	-1	-2
Cc1cc(NC(=O)CSc2ccnc(=O)[nH]2)no1	73	0	0	-1
CN(CC(=O)Nc1ccccc1Br)C(=O)CN1CCN(Cc2ccc(Cl)cc2)CC1	108	/	0	0
O=C(CCl)Nc1cc(S(=O)(=O)N2CCCCCC2)ccc1Cl	94	80*	-1	0
O=C(O)/C=C/C(=O)Nc1ccc(Oc2ccccc2)cc1	94	5	0	1
